PubChem BioAssay
Entries with a potency or affinity are not part of this list.

Test: inducers of Cryptococcus neoformans cell lysis, dose response, AK release luminescence, cherry-picks (AID 687000);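 also: luminescent detection of adenylate kinase leaking from lysed yeast; 0% = median neutral control signal and 100% = double that signal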
Conditions: C. neoformans lysis, adenylate kinase release luminescence, 4 h, 100% = twice the neutral-control signal; series mostly up to 15 µM; lysis activity: at the top concentration;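 active = fitted dose curve reaches 40% lysis signal rise at or below the highest valid concentration tested for that sample; inconclusive = flat fit between 30% and 70%, or poor curve fit; inactive = signal falls, stays flat within 30%, or no crossing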

Lysis activity, inactive:
COc1cccc(S(=O)(=O)Nc2ccc3c(c2)OC[C@@H](C)NC[C@H](C)[C@@H](OC)CN(C)C3=O)c1 -1.17%
O=S1(=O)CCC(N=Cc2cc(Br)ccc2O)C1 (centres undefined) -23%
CC(C)(C)SCCNC(=O)CN(c1ccccc1)S(=O)(=O)c1ccccc1 16.9%
Cc1noc(C)c1S(=O)(=O)Nc1ccc2c(c1)C(=O)N([C@@H](C)CO)C[C@@H](C)[C@H](CN(C)Cc1ccc3c(c1)OCO3)OCCCC[C@H](C)O2 -0.817%
C[C@H](CO)N1C[C@H](C)[C@H](CN(C)Cc2ccccc2F)Oc2cc(C3=CCCC3)ccc2S1(=O)=O -3.25%
CCC(C)c1ccc(NC(=S)N2CCN(c3ccccn3)CC2)cc1 (centres undefined) -16.5%
C[C@H]1CN([C@@H](C)CO)C(=O)Cc2cc(NS(=O)(=O)c3cn(C)cn3)ccc2O[C@@H]1CN(C)Cc1ccc(Oc2ccccc2)cc1 -3.89%
Cc1cccc(C)c1NC(=O)C1(NC(=O)C2CCC(=O)N2)CCCCC1 (centres undefined) 7.47%
C[C@H]1CN([C@@H](C)CO)C(=O)c2cc(-c3ccccc3)cnc2O[C@@H]1CN(C)C(=O)c1ccccn1 -3.6%
CCOC(=O)NCc1ccc2[nH]c(C)cc2c1 -3.99%
Cc1ccccc1NC(=O)C(NC1CCCCC1)C(C)C (centres undefined) -7.2%
CC(NC(=O)COc1ccccc1Cl)c1ccccc1 (centres undefined) -24.2%
O=C(CSc1ncnc2c1cnn2-c1ccc(F)cc1)NCC1CCCO1 (centres undefined) 3.65%
Cc1noc(C)c1NC(=O)N(C)C[C@H]1OCCCC[C@@H](C)Oc2ccc(NC(=O)NC(C)C)cc2C(=O)N([C@H](C)CO)C[C@H]1C -1.57%
O=C(c1cccs1)N1CCN(c2nc3ccccc3s2)CC1 5.84%
COc1ccc(N(C)C(=O)c2cn(CC(C)C)c(=O)c3cc(OC)c(OC)cc23)c(OC)c1 -2.19%
CCNC(=O)CN(c1ccc(C)cc1)S(=O)(=O)c1ccc(SC)cc1 15.7%
O=C(c1cccnc1)N1C[C@H]2[C@@H](c3ccccc31)[C@@H](CO)N2C(=O)Nc1ccc(F)cc1 -15.1%
COC(=O)C1=C(C)N(Cc2ccc(Cl)cc2)C(=S)NC1c1cccc(OC)c1 (centres undefined) 15.5%
Cc1ccc(C(=O)n2nnc3ccccc32)cc1[N+](=O)[O-] 8.02%
C[C@@H]1CCCCO[C@H](CN(C)Cc2ccccc2)[C@H](C)CN([C@@H](C)CO)C(=O)c2cc(NS(=O)(=O)c3cccs3)ccc2O1 1.39%
O=C(C[C@@H]1CC[C@H](NC(=O)Cc2ccccn2)[C@@H](CO)O1)NCCc1ccccc1 2.96%
Cc1ccc(NC(=O)C(=O)NCCCN2CCCC2=O)c(C)c1 -18.3%
CO[C@@H]1CN(C)C(=O)c2ccc(NS(=O)(=O)c3ccc(Oc4ccccc4)cc3)cc2OC[C@H](C)NC[C@H]1C -7.83%
O=C(c1ccco1)N1N=C(c2cccs2)CC1c1ccco1 (centres undefined) -29.1%
Fc1ccc(CNC(=S)NCc2cccc(Cl)c2)cc1 -2.97%
C[C@H](CO)N1C[C@H](C)[C@H](CN(C)Cc2ccc(Cl)c(Cl)c2)Oc2c(NC(=O)Nc3ccccc3)cccc2C1=O -0.565%
CCCN1C(=O)C(O)(C2CC(=O)CC(C)(C)O2)c2ccccc21 (centres undefined) 7.78%
Cc1cc(C)cc(OCC(=O)NC(C)c2ccccc2)c1 (centres undefined) -25.9%
Cc1ccc(C2CC(c3cccs3)=NN2C(=O)c2ccc(Br)o2)cc1 (centres undefined) -36.1%
Cc1ccccc1N(CC(=O)NCCSC1CCCCC1)S(=O)(=O)c1ccccc1 -9.29%
Cc1ccc(OCC(=O)NC(C)c2ccccc2)cc1 (centres undefined) 0.954%
COc1ccc(N2CCN(C(=O)CSc3ncnc4c3cnn4-c3ccccc3C)CC2)cc1 3.19%
CC(C)NC(=O)Nc1ccc2c(c1)C(=O)N([C@@H](C)CO)C[C@@H](C)[C@@H](CN(C)C(=O)NC1CCCCC1)OCCCC[C@H](C)O2 -12.4% [at 7.5 µM]
COCCN1C(=O)CCC1(C)C(=O)Nc1c(C)cccc1C (centres undefined) -1.13%
C[C@@H]1CN([C@H](C)CO)C(=O)c2cccc(NC(=O)c3ccncc3)c2O[C@H]1CN(C)C(=O)Nc1ccc(C(F)(F)F)cc1 12.9%
Cc1ccc(C(=O)Nc2ccc3ncccc3c2)cc1 -93.2%
CC=Cc1ccc2n(c1=O)C[C@@H]1[C@@H](CO)[C@H](C(=O)NCc3ccc4c(c3)OCO4)[C@H]2N1C(=O)C1CC1 (mixture of isomers) 4.07%
Cc1ccc(C2CCN(C(=S)NC3CCCCC3)C2)cc1 (centres undefined) -3.5%
